MCF10A rereplic: induces DNA re-replication in MCF 10a normal breast cells; MCF 10A DNA re-replication, Hoechst nuclear intensity, 48 h; 350,000 tested, 2.9% active; AID 624296; Potency, µM (highest dose often 46.1 µM), most hits filed as activators; note: nearly all actives have a fitted effect of over 50% in size
IL1B secr inh: blocks inflammasome-driven IL-1 beta release; THP-1 LPS/ATP IL-1B secretion, AlphaLISA, 16 h; stronger effect = lower value; 360,000 tested, 4.7% active; AID 743279; activity change, % at 57.5 µM; in the data active = activity change below about -50%; inconclusive = mostly about -30% to -49%
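Secreted IL-1B measured by AlphaLISA bead assay after 16 h compound exposure of THP-1 cells; compounds (final up to 57.5 uM) added 1 h before LPS (250 ng/mL) and ATP (1.25 mM) stimulation; lower signal means less secretion.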
Vif-A3G inh: blocks the Vif interaction with human APOBEC3G | Q9HC16 | HeLa A3G-eYFP + Vif (tagged APOBEC3G with the HIV-1 protein that degrades it), YFP fluorescence, overnight | Potency, µM (series often up to 46.1 µM), actives largely listed as inhibitors | 410,000 tested, 0.076% active | AID 602310; note: nearly all actives have a fitted effect of over 60% in size
Target sequence (Q9HC16 whole entry, looked up): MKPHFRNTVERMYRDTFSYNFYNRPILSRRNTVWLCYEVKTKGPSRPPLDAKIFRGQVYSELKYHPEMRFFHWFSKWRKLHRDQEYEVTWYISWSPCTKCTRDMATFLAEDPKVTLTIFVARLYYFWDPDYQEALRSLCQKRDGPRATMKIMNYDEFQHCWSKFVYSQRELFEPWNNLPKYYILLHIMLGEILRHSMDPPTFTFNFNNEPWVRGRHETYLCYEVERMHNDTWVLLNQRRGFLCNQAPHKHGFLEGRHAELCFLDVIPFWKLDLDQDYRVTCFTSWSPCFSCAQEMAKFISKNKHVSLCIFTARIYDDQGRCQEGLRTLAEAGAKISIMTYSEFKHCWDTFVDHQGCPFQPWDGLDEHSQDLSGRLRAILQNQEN
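Read-out is eYFP fluorescence (Ex 488/Em 500-530) from Vif-expressing HeLa A3G-eYFP cells; more signal means A3G escaped Vif-mediated degradation. Cells plated overnight, compound pinned in, incubated overnight at 37 deg C.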
Giardia killer: Giardia lamblia killing; Giardia lamblia trophozoite viability; activity change, % at 7.66 µM, hits read low; 340,000 tested, 0.15% active; AID 540267; in the data active = activity change below about -80%; inconclusive = between about -30% and that limit;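 note: parasites exposed to compound for two days anaerobically before the ATP read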
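Giardia trophozoites, 100 cells per well, were exposed to compounds for 48 hrs at 37 deg C under anaerobic conditions; viability was then read as ATP content by bioluminescence after 15-30 min at room temperature.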
Vif-A3F inh: blocks the Vif interaction with APOBEC3F; Potency, µM (titrated, usually from 46.1 µM); HeLa A3F-eYFP + Vif (tagged APOBEC3F with the HIV-1 protein that degrades it), YFP fluorescence increase; 390,000 tested, 0.2% active; note: nearly all actives have a fitted effect of over 65% in size
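HeLa cells stably expressing A3F-eYFP plus Vif, plated and incubated overnight at 37 deg C, then exposed to compounds overnight at 37 deg C. Blocked degradation read as raised yellow fluorescence (Ex 488/Em 500-530).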
SW480 rereplic: DNA re-replication induction in SW480 cells; SW480 DNA re-replication, Hoechst DNA content imaging, 48 h; Potency, µM (doses to about 46.1 µM), actives largely listed as activators; 340,000 tested, 1.8% active; note: nearly all actives have a fitted effect of over 55% in size
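Compounds, transferred as 23 nL by pin tool, were incubated with cells for 48 hr; DNA content per nucleus was then quantified by Hoechst staining and fluorescence plate imaging.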
Hits are given with their value; i = inactive; ? = inconclusive; nt = no result given; [ ] = remark or other dose. An excerpt weighted towards active compounds, which were near 6.9% of everything screened. Unless noted, calls come from the whole dose curve; as a rule, active = well fitted curve in the direction sought with a large enough effect; inconclusive = small, poorly fitted or top-dose-only effect, or another doubt; inactive = no such curve, though single readings can be large; an effect the other way counts as inactive or inconclusive.

SMILES	MCF10A rereplic	IL1B secr inh	Vif-A3G inh	Giardia killer	Vif-A3F inh	SW480 rereplic
O=C(CCS(=O)(=O)c1ccc(Cl)cc1)Nc1nnc(-c2cccs2)o1	?	i	i	i	i	1.6µM
COc1ccccc1CN(C(=O)CCl)C(C(=O)NC1CCCCC1)c1ccncc1 (configuration not stated)	i	i	i	i	i	i
CC(C)(C#CC(O)(c1ccccc1)c1ccccc1)N1CCCC1	0.82µM	i	i	i	i	i
CNC(=O)/C(C#N)=C/c1cccc(Oc2ccccc2)c1	?	-102	i	i	i	i
Fc1cc(Cl)ccc1NC1=NCCCCC1	i	-67	i	i	i	i
OB(O)c1ccc(Cl)s1	nt	nt	i	i	nt	nt
c1ccc(C(c2ccccn2)c2ccccn2)cc1	i	i	i	i	i	i
COC(=O)c1ccccc1NC(=O)c1ccc(-c2nc(COc3ccccc3)c(C)o2)cc1	nt	nt	i	nt	i	nt
CC(C)NC(=S)NN=C1CCC(c2ccccc2)CC1 (configuration not stated)	i	i	i	i	i	20.6µM
C[C@H]1C[C@H]2[C@@H]3CCC4=CC(=O)C=C[C@]4(C)[C@@]3(F)[C@@H](O)C[C@]2(C)[C@@]1(O)C(=O)CO	i	-59	i	i	i	i
COC(=O)c1ccccc1N=Nc1c(N)[nH][nH]c1=O	i	i	i	i	i	?
O=C(O)CCCCNCc1ccccc1	i	i	i	i	i	i
Cc1cc(NC(=S)N(CCN2CCCCC2)Cc2ccco2)ccc1Cl	i	-97	i	i	i	i
COc1ccc(C2C(C(=O)Nc3cc(OC)c(OC)c(OC)c3)c3ccccc3C(=O)N2C)cc1 (configuration not stated)	?	i	?	i	i	6.51µM
COc1ccc(CCC(C)NCC2CCCCC2)cc1 (configuration not stated)	?	i	i	i	i	?
O=C(Nc1ccc2nc(-c3ccco3)c(-c3ccco3)nc2c1)N1CCCCCC1	18.4µM	?	i	i	i	?
Cc1ccc2c(c1)N(C(=O)N1CCC(C(=O)Nc3cccc(F)c3)CC1)CCO2	nt	nt	i	nt	i	nt
Cc1ccc2nc3c(cc2c1)c(C)nn3-c1ccccc1	?	i	i	i	i	7.3µM
CCC1C(O)=C(c2ccccn2)C(=N)N1c1ccccc1 (configuration not stated)	13µM	i	i	i	i	18.4µM
COc1ccc(NS(=O)(=O)c2cccc(C(=O)NCC(c3ccccc3)N(C)C)c2)cc1 (configuration not stated)	i	i	i	i	i	i
Cc1cc(C)c(/C=C(\C#N)S(=O)(=O)c2ccccc2)[nH]1	18µM	nt	i	i	?	i
CC(C)N1CC=C2C(C#N)=C(N)C(C#N)(C#N)C(c3ccccc3)C2C1 (configuration not stated)	i	i	i	i	?	i[9.22 µM]
COc1cc(Cn2c(-c3nonc3N)nc3ccccc32)ccc1C	4µM	i	?	i	i	7.1µM
CCn1c(/C=C/c2c[nH]c3ccccc23)nc2ccccc2c1=O	21µM	i	i	i	?	?
O=C(N/N=C/c1ccc(N2CCOCC2)o1)c1cccc(C(F)(F)F)c1	20.6µM	i	i	i	i	?
SMILES	MCF10A rereplic	IL1B secr inh	Vif-A3G inh	Giardia killer	Vif-A3F inh	SW480 rereplic
CCC(C)C(NC(=O)OC(C)(C)C)C(=O)NC1COC2CC(n3ccc(=O)[nH]c3=O)OC12 (configuration not stated)	nt	nt	i	i	nt	nt
CCCCC(O)(CCCC)C(=O)N/N=C(\C)c1ccc(Cl)cc1	i	-54	i	i	i	i
CCc1ccccc1NC(=O)CSc1nncn2c1cc1oc(C)cc12	nt	nt	i	nt	i	nt
CN(C)S(=O)(=O)c1cccc(NC(=O)CSc2nc3ccccc3[nH]2)c1	i	-61.0	i	i	i	i
OCCNCCCCOc1cccc(Br)c1	i	i	i	i	i	?
CCn1cc(C(=O)NCc2ccc3c(c2)OCO3)c(=O)c2cc(F)c(N3CCN(C(=O)c4ccco4)CC3)cc21	?	-59	i	i	i	?
O=C(Nc1ccccc1)c1ccc(NC2CCCCC2)c(S(=O)(=O)N2CCOCC2)c1	i	-52	i	i	i	i
O=C(NCc1ccco1)C1CCN(C(=O)N2CCOc3ccccc32)CC1	nt	nt	i	nt	i	nt
c1ccc(Nc2nc3ccccc3[nH]2)nc1	i	-80	i	i	i	i[9.22 µM]
CCN(CC)S(=O)(=O)c1nnc(NC(=O)COc2cccc(C)c2)s1	nt	nt	i	nt	i	nt
COc1ccc2cc3cc(C(=O)NCCc4ccccc4)sc3nc2c1Cl	nt	nt	i	nt	i	nt
O=C(NC12CC3CC(CC(C3)C1)C2)c1ccc(Br)o1	?	i	i	i	i	i
CC(C)CN(CC(C)C)c1ccc(/C=N/n2cnnc2)cc1[N+](=O)[O-]	?	-55	i	i	i	i
CCCCOc1ccc(Br)cc1/C(C)=N/NC1=NCCN1	10µM	-113	?	i	i	?
CC(C)c1cc(C(=O)NNC(=S)NCc2ccco2)c(O)c(C(C)C)c1	?	-54	i	i	i	i
COc1ccc(-c2nc3cc(C(C)C)ccc3o2)cc1NC(=O)c1ccc(C)c(Cl)c1	nt	nt	i	nt	i	nt
Cc1cccc(C(=O)Nc2ccc(S(=O)(=O)N3CCC(c4nc5ccccc5s4)CC3)cc2)c1	nt	nt	i	nt	i	nt
CCOC(CNCc1cc(C)c2[nH]c3ccccc3c2c1C)OCC	?	-96	i	i	i	?
Cc1cccc(NC(=O)CSc2cn(CC(=O)N3CCCCCC3)c3ccccc23)c1	nt	nt	i	nt	i	nt
C[C@H](CO)N1C[C@H](C)[C@@H](CN(C)S(=O)(=O)c2ccc(Cl)cc2)Oc2ccc(NS(=O)(=O)c3ccccc3)cc2CC1=O	i	i	i	i	i	i
COc1ccc(CCC(C)NC2CCCCCCC2)cc1 (configuration not stated)	?	-73	i	i	i	?
COc1cccc(-c2cc(C(F)(F)F)n3ncc(C(=O)O)c3n2)c1	i	i	i	i	i	i
O=C(Cn1c(=O)n(Cc2ccccc2)c(=O)c2oc3ccccc3c21)Nc1ccc(Cl)cc1	nt	nt	i	nt	i	nt

High-throughput results: PubChem, National Center for Advancing Translational Sciences (NCATS)
